Compound activity: PubChem, National Center for Advancing Translational Sciences (NCATS)
Compounds with a hit are over-represented: about 7.3% of the library has one in this group of screens.
FLuc modulator: qHTS profiling assay for firefly luciferase inhibitor/activator using purifed enzyme and Km concentrations of substrates (counterscreen for miR-21 project); Luciferin 4-monooxygenase (Photinus pyralis), P08659; purified FLuc, Km substrates, luminescence inhibition; Potency, µM (highest dose often 57.5 µM), most hits filed as inhibitors; 360,000 tested, 6.9% active; AID 588342, 2011; note: nearly all actives have a fitted effect of over 55% in size
Target sequence (P08659 whole entry, looked up): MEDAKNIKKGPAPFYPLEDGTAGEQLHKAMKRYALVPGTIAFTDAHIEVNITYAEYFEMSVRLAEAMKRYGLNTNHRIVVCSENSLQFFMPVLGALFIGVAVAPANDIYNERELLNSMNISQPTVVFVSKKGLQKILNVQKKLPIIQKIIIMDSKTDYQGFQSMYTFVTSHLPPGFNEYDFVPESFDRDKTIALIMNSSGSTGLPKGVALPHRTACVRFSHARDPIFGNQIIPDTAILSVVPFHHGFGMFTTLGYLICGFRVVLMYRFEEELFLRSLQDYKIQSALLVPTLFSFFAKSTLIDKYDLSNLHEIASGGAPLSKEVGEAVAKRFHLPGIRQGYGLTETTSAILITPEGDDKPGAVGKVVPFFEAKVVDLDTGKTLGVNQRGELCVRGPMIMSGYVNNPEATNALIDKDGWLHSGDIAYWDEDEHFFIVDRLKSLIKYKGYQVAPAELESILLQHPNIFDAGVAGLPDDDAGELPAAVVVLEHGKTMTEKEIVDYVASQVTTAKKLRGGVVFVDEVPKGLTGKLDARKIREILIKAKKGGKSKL
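Biochemical qHTS of compounds, final roughly 60 µM downward over six points, against 10 nM purified firefly luciferase using Km concentrations of substrates (10 uM D-luciferin, 10 uM ATP) in Tris acetate pH 7.5 buffer; luminescence output.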
uPA surface inh: qHTS for Inhibitors of Cell Surface uPA Generation; cell surface uPA generation assay, qHTS; Potency, µM (series often up to 38.3 µM), hits mostly inhibitors; 330,000 tested, 0.31% active; AID 540303, 2011; active = well fitted inhibition curve with a large enough effect; inconclusive = small, poorly fitted or top-dose-only effect; inactive = no such curve, though single readings can be large or run the other way; tested in mouse RAW 264.7 cells; note: nearly all actives have a fitted effect of over 55% in size
NPC1 promoter act: qHTS Assay for NPC1 Promoter Activators; 320,000 tested, 2.4% active; Potency, µM (titrated, usually from 9.22 µM), usual class: activators; Huh7 NPC1 promoter luciferase reporter, 24 h; note: nearly all actives have a fitted effect of over 60% in size
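Readout is luciferase luminescence, reflecting NPC1 promoter activation in stably transfected Huh7 cells after 24 h compound exposure at 37 °C in reduced-serum medium with 10% FBS.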
SMN2 splice enh: qHTS Assay for Enhancers of SMN2 Splice Variant Expression; HEK293 SMN2-luciferase splicing reporter, luminescence, 30-36 h; Potency, µM (doses to about 46.1 µM), actives largely listed as activators; 210,000 tested, 2.8% active; AID 1458, 2008; note: nearly all actives have a fitted effect of over 55% in size
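qHTS luciferase splicing reporter: luminescence rises when SMN2 exon 7 is included in transfected HEK293 cells. Compound exposure lasted 30-36 h at 37C, with 4.5 mM final sodium butyrate as control, followed by a ONE-Glo read.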
Rab9 prom act: qHTS Assay for Rab9 Promoter Activators; Huh7 Rab9 promoter-luciferase reporter, luminescence, 24 h; 320,000 tested, 2.8% active; AID 485297, 2010; Potency, µM (series often up to 9.22 µM), usual class: activators; note: nearly all actives have a fitted effect of over 60% in size
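Promoter activation is measured as luciferase luminescence in Huh7 cells stably transfected with a Rab9 promoter–luciferase construct, following 24 h compound exposure at 37 °C and 10 min reagent incubation at ambient temperature.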
ELG1 genotox: qHTS screen for small molecules that induce genotoxicity in human embryonic kidney (HEK293T) cells expressing luciferase-tagged ELG1. HEK293T ELG1-luciferase reporter, luminescence, 16 h. Potency, µM (doses to about 46 µM), usual class: activators. 330,000 tested, 1.3% active. AID 504466, 2011; note: nearly all actives have a fitted effect of over 60% in size
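After overnight (16 hr) compound treatment at 37 °C, ELG1-luciferase HEK293T cells were lysed with ONE-Glo; luminescence quantified 30 min later at room temperature.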
Hits are given with their value; - = inactive; ? = inconclusive; . = no result given; [ ] = another dose, or the depositor's remark. Unless noted, calls come from the whole dose curve; as a rule, active = well fitted curve in the direction sought with a large enough effect; inconclusive = small, poorly fitted or top-dose-only effect, or another doubt; inactive = no such curve, though single readings can be large; an effect the other way counts as inactive or inconclusive.

SMILES | FLuc modulator | uPA surface inh | NPC1 promoter act | SMN2 splice enh | Rab9 prom act | ELG1 genotox
Cc1ccc(NC(=O)c2noc(C(C)C)c2[N+](=O)[O-])cc1 | ? | - | - | - | - | -
O=C(Nc1cnc2ccccc2c1)C1COc2ccccc2O1 (centres undefined) | 13µM | - | - | - | 4µM | ?
Cc1cc(C)n(-c2nc3ccccc3nc2Nc2ccc(Cl)c(Cl)c2)n1 | - | . | . | - | . | .
C[C@@H]1CC[C@H]2[C@H](C)C3[C@H](C[C@H]4[C@@H]5CC=C6C[C@@H](O)CC[C@@]6(C)[C@@H]5C[C@@H](O)[C@]34C)N2C1 (some centres undefined) | . | . | . | -[9.22 µM] | . | .
Cc1ccc(CN(C(=O)c2ccc([N+](=O)[O-])cc2)c2ccccn2)cc1 | - | . | . | . | . | .
O=C(N/N=C/c1cccs1)C(O)c1ccccc1 (centres undefined) | - | - | - | . | - | -
CC12CCC(C(=O)Nc3nc4ccccc4s3)(OC1=O)C2(C)C (centres undefined) | 16.9µM | - | ? | ? | ? | ?
CCC(=O)Nc1cccc(SC)c1 | - | - | - | - | - | -
CCN(CC)C(=O)CSc1nc2ccc(NC(=O)CSc3nccn3C)cc2s1 | 19µM | - | - | - | - | -
Cc1ccc(-n2c(C)nn(CCOc3ccccc3)c2=O)cc1 | ? | - | ? | 11µM | 3.2µM | ?
Cc1c(/C=N/NC(=O)c2sc3ccccc3c2Cl)cnn1C | ? | - | - | - | - | -
CC1(C)C[C@](C)(C(=O)c2ccccc2)C=C1c1ccccc1 | . | . | . | - | . | .
COc1ccc(-c2cc(C(F)(F)F)nc(SCC(=O)NCCc3ccc(OC)c(OC)c3)n2)cc1 | - | . | . | - | . | .
COC(=O)[C@H](CC(C)C)NC(=O)Nc1ccc(F)cc1 | - | - | - | . | - | -
Cc1ccc(/C=C2\SC(N3CCCCC3)=NC2=O)cc1 | 19µM | - | - | . | ? | -
CC12CCC(=O)N1C(C(=O)Nc1nc3ccc(F)cc3s1)CS2 (centres undefined) | ? | - | - | . | - | -
CN(C)c1ccc(/C=N/NC(=O)c2ccccn2)cc1 | 1.7µM | ? | 0.5µM | . | 0.13µM | 1.2µM
O=C1/C(=C/c2ccc(F)cc2)CCC1C1CCCC1 (centres undefined) | 0.67µM | - | ? | - | - | ?
CC(=O)Nc1ccc(C(=O)/C=C/c2ccco2)cc1 | 9.53µM | - | - | - | - | -
Cc1ccc(-n2nnc3c(SCC(=O)NCc4ccco4)ncnc32)cc1 | 13µM | - | - | - | - | -
Cc1ccn2cc(CSc3ccccc3N)nc2c1 | 11µM | . | 2.2µM | ? | 0.63µM | ?
O=C(Oc1ccc(/C=N/O)cc1)c1ccccc1Cl | 9.5µM | - | - | - | - | -
O=C(COC(=O)c1ccc(Br)cc1)NCCc1ccccc1 | - | - | - | - | - | -
O=C(N/N=C/c1cn(-c2ccccc2)nc1-c1cc2ccccc2o1)c1ccncc1 | 1.9µM | - | 2.8µM | 7.1µM | 2.2µM | ?
Cc1ccc(C(=O)Nc2sc3c(c2C#N)CCCCC3)cc1C | ? | - | 2.24µM | ? | 3.16µM | ?
SMILES | FLuc modulator | uPA surface inh | NPC1 promoter act | SMN2 splice enh | Rab9 prom act | ELG1 genotox
Clc1ccc(N/N=C/c2cccnc2)cc1 | 17µM | - | - | ? | - | -
NC(=O)c1ccc(NC(=O)CN2CCN(c3ccccc3)CC2)cc1 | - | - | - | . | - | -
S=C(NCCc1ccccc1)NC1CCCCCC1 | 11µM | - | 2.5µM | 13µM | 3.2µM | 8.2µM
CC(=O)NC(c1ccco1)c1cc(Br)c2cccnc2c1O (centres undefined) | - | . | - | . | - | .
CCCCC/C=C\C/C=C\C/C=C\C/C=C\CCCC(=O)O[C@H](COCCCCCCCCCCCCCCCC)COP(=O)([O-])OCC[N+](C)(C)C | . | . | . | - | . | .
COc1ccc(Nc2cc(C(=O)NCc3cccnc3)c3ccccc3n2)c(OC)c1 | 10.7µM | . | - | - | - | -
COc1ccc(-c2noc(-c3ccc4c(c3)OCO4)n2)cc1 | 0.95µM | - | 0.79µM | 8.9µM | 1.1µM | ?
COc1ccc2[nH]c(-c3ccc(C)cc3)cc(=O)c2c1 | 1.5µM | 2.8µM | ? | 1.3µM | 2.5µM | 2.9µM
O=S(=O)(CCc1nc2ccccc2s1)c1ccc(Cl)cc1 | - | - | - | - | - | -
COc1ccc(NC(=O)COc2ccc(/C=N/O)cc2OC)cc1 | 21µM | - | ? | . | ? | ?
Cc1cc(C)nc(SCC(=O)N/N=C/c2ccc3c(c2)OCO3)n1 | 9.5µM | - | ? | . | - | ?
CC1(C)CC2(CCO1)OC(=O)CC2C(=O)Nc1ccccc1Cl (centres undefined) | - | ? | - | . | - | -
COc1cccc(C(=O)Oc2ccc(/C=N/Nc3ccc(C(=O)O)cc3)cc2OC)c1 | 24µM | - | 0.45µM | . | ? | ?
CC(C)NC(=O)CCc1nnc(Cc2cccc(C(F)(F)F)c2)o1 | 15µM | - | ? | . | ? | ?
COc1ccc(CNc2ccc(N3CCOCC3)cc2)cc1 | 27µM | - | - | . | ? | -
